Measured values reported in PubChem BioAssay.
Active and inactive are the calls of the source. Unless noted, no rule for the calls is given here.

Assays:
[1] = compounds binding Alexa647 anti-His antibody – biochemical, small-molecule microarray, 635 nm fluorescence, artefact control for SMM control protein annotation, primary screen (AID 1128); details: higher = more signal;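 also: score merges feature fluorescence with signal-to-noise for each printed compound spot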
[2] = test system: Human papillomavirus type 1a E7 protein (residues 1-88); assay: HPV1a E7 small-molecule binders, primary screen, biochemical, small-molecule microarray, residues 1-88, 635 nm (AID 1129); details: small-molecule microarray binding, fluorescence 635 nm; higher = more signal
[3] = molecular target: Focal adhesion kinase 1 (Homo sapiens) (UniProt Q05397); assay: PTK2 protein binding on printed compound slides – biochemical, small-molecule microarray, 635/667 nm fluorescence, BSA, DTT, primary screen (AID 1130); details: 635 nm fluorescence, higher = more signal;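 also: composite of spot emission at 667 nm and signal to noise over triplicate slides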
Sequence of Focal adhesion kinase 1 (Homo sapiens) (Q05397 whole entry, looked up): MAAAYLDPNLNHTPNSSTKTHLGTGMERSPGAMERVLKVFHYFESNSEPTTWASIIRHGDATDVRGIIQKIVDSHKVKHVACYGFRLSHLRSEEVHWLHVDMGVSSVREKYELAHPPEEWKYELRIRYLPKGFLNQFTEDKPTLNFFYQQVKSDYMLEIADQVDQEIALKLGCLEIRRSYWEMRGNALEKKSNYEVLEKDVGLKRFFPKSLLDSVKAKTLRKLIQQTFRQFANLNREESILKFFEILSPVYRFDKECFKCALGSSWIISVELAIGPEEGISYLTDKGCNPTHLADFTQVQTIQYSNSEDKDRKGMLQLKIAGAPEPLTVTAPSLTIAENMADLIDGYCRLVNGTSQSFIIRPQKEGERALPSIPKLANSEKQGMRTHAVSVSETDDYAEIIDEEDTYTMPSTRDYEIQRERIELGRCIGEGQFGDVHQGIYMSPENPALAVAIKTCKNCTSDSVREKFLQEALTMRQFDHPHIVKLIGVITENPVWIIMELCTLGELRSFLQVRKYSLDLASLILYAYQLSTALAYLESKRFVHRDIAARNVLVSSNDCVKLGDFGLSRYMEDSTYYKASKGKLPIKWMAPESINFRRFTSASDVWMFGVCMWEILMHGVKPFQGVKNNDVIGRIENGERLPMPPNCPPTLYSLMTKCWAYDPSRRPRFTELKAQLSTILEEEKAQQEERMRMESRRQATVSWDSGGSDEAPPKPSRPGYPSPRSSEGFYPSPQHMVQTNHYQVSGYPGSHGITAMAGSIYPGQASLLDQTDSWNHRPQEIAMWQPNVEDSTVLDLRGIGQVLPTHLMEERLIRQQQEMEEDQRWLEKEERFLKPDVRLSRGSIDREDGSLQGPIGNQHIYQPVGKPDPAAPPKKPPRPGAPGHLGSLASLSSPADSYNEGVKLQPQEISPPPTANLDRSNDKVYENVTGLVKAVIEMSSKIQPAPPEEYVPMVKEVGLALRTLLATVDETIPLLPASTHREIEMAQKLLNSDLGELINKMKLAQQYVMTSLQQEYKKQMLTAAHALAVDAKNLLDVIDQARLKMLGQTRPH

[4] = test system: Fibrinogen (Alexa647-labelled); assay: Alexa647-fibrinogen binding to printed small molecules – biochemical, small-molecule microarray, 635/667 nm fluorescence, artefact control for SMM control-protein annotation, profiling panel (AID 1131); details: fibrinogen-A647 binding fluorescence, higher = more signal;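 also: z-score merges 667 nm fluorescence with per-spot signal-to-noise over triplicate slides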
[5] = molecular target: Follistatin (Homo sapiens) (UniProt P19883); assay: FST protein binding to printed compounds – biochemical, small-molecule microarray, 635/667 nm fluorescence, primary screen (AID 1132); details: 635 nm fluorescence, higher = more signal
Sequence of Follistatin (Homo sapiens) (P19883 whole entry, looked up): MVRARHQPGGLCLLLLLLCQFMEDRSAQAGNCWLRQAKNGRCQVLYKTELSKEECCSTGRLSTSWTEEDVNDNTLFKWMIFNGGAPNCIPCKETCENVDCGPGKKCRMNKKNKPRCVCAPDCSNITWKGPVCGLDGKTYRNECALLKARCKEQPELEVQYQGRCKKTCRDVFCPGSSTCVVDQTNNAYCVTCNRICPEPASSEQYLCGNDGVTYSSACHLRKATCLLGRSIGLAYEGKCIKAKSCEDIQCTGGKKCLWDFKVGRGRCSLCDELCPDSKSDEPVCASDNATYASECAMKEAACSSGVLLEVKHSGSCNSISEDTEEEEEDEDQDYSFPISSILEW

[6] = molecular target: Fibroblast growth factor 2 (Homo sapiens) (UniProt P09038); assay: basic fibroblast growth factor binding to printed compounds – biochemical, small-molecule microarray, 635/667 nm fluorescence, primary screen (AID 1133); details: FGF2, fluorescence 635/667, higher = more signal
Sequence of Fibroblast growth factor 2 (Homo sapiens) (P09038 whole entry, looked up): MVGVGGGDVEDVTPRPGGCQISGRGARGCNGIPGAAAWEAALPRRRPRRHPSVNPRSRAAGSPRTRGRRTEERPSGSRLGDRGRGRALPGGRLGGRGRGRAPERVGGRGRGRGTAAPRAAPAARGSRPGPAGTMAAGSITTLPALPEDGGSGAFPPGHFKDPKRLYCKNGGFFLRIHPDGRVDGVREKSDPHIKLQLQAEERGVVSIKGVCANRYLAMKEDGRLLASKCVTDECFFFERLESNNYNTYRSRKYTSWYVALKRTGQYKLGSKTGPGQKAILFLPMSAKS

[7] = JC-1 mitochondrial potential readout, lung cancer cells – cell-based, A549, JC-1 fluorescence, basal, 24 h, 100 nL, profiling panel (AID 1138); details: higher = more signal;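 also: A549 lung adenocarcinoma cells under basal conditions with no added stimulus; test concentration not given here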
Lefty1 = Lefty1 protein binding to printed compounds – biochemical, small-molecule microarray, 635/667 nm fluorescence, primary screen (AID 1139); details: fluorescence 635/667, higher = more signal
[8] = test system: wheat germ agglutinin (Triticum aestivum), Alexa647-labelled; assay: Alexa647-WGA lectin binding to printed small molecules – biochemical, small-molecule microarray, 635/667 nm fluorescence, artefact control for SMM control-protein annotation, profiling panel (AID 1140); details: WGA-A647 binding, 635 nm fluorescence, higher = more signal;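 also: score merges 667 nm feature emission with signal to noise over triplicate slides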
[9] = molecular target: Luciferin 4-monooxygenase (Photinus pyralis) (UniProt P08659); assay: inhibition of purified Photinus pyralis luciferase – biochemical, luminescence, purified enzyme, 2006 set, primary screen (AID 1141); details: purified firefly luciferase, SteadyGlo luminescence, 30 min; higher = more signal, called active from +8 up or from −8 down;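 also: cell-free assay with purified firefly luciferase at 100 ng per well in PBS; test concentration not given here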
Sequence of Luciferin 4-monooxygenase (Photinus pyralis) (P08659 whole entry, looked up): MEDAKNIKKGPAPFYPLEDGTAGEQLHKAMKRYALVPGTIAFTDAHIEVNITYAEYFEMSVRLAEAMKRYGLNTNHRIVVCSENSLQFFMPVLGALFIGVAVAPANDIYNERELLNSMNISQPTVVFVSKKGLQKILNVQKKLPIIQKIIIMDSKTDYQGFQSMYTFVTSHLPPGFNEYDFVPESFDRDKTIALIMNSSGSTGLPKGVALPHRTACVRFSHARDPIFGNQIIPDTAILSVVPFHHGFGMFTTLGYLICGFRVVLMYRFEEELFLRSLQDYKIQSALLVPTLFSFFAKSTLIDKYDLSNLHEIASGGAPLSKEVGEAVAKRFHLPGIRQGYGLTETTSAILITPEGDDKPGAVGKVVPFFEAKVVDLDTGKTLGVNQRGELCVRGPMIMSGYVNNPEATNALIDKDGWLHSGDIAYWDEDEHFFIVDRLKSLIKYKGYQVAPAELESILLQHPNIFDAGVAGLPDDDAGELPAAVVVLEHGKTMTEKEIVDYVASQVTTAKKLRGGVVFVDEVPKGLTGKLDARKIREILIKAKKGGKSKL

[10] = test system: Wnt5a (protein binding on small-molecule microarray); assay: small molecules binding Wnt5a protein – biophysical, small-molecule microarray, 635/667 nm fluorescence, primary screen (AID 1142); details: 635 nm fluorescence, higher = more signal;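 also: fluorescence read at 667 nm with signal to noise per printed feature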
[11] = ATP-based viability of Huh7 replicon cells – cell-based, CellTiter-Glo luminescence, basal, 48 h, cytotoxicity control for HCV replication inhibitor project, primary screen (AID 1143); details: higher = more signal, called active from +8 up or from −8 down;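 also: Huh7 hepatoma cells carrying a hepatitis C replication reporter with no stimulus; test concentration not given here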
[12] = Pseudomonas biofilm growth suppression – PAO1 strain, BacTiter-Glo luminescence, LB-PBS, primary screen (AID 1144); details: P. aeruginosa PAO1 biofilm, 12 h, higher = more signal
[13] = basal CRE-LacZ reporter activity in PC12 – cell-based, unstimulated, primary screen (AID 1145); details: no forskolin, luminescence, 4.5 h, higher = more signal, called active from +8 up or from −8 down
[14] = forskolin-driven CRE-LacZ activity in PC12 – cell-based, CRE-LacZ reporter, forskolin-stimulated, primary screen (AID 1146); details: luminescence, 4.5 h, higher = more signal, called active from +8 up or from −8 down;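 also: PC12 cells with 6xCRE LacZ reporter stimulated by forskolin 10 µM; beta-galactosidase reporter signal reflecting CREB driven transcription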
[15] = molecular target: Streptavidin (Streptomyces avidinii) (UniProt P22629); assay: compounds binding control protein streptavidin – biophysical, small-molecule microarray, 635/667 nm fluorescence, artefact control for SMM compound annotation, primary screen (AID 1147); details: higher = more signal;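 also: signal reflects streptavidin binding to arrayed compounds as a control protein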
Sequence of Streptavidin (Streptomyces avidinii) (P22629 whole entry, looked up): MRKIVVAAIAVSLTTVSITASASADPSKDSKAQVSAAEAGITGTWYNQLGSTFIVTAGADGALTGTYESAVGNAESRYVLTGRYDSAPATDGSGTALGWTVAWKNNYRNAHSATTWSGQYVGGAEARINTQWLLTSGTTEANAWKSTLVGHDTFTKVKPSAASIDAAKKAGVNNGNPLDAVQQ

[16] = probe aInhba binding on compound microarray – biochemical, small-molecule microarray, 635/667 nm fluorescence, primary screen (AID 1148); details: higher = more signal;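 also: score merges 667nm spot fluorescence with signal-to-noise for antibody binding to printed compounds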
Torsin-1A (Homo sapiens) [17] = molecular target: Torsin-1A (Homo sapiens) (UniProt O14656); assay: TOR1A wild-type binding on microarray – cell lysate, small-molecule microarray, lysate, 635/667 nm, primary screen (AID 1149); details: COS7 hTOR1A-WT lysate, 635 nm fluorescence, higher = more signal
Sequence of Torsin-1A (Homo sapiens) (O14656 whole entry, looked up): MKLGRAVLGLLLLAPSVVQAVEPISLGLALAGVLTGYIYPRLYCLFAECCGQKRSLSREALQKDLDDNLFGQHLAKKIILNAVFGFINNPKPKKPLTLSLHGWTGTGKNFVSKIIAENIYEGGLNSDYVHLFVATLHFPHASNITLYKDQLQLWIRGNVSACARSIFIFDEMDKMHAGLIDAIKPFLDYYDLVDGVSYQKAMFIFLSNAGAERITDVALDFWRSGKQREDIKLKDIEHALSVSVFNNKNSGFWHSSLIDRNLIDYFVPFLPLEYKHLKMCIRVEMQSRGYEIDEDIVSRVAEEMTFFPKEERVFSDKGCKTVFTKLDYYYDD

Torsin-1A (Homo sapiens) [18] = molecular target: Torsin-1A (Homo sapiens) (UniProt O14656); assay: torsin A mutant lysate binding on microarrays – cell lysate, small-molecule microarray, COS7 lysate, 635/667 nm fluorescence, primary screen (AID 1150); details: COS7 hTOR1A mutant lysate, 635 nm fluorescence, higher = more signal;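 also: score pools 667 nm emission and signal to noise measuring lysate protein binding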
[19] = test system: Sonic hedgehog protein (Shh); assay: Sonic hedgehog microarray binding compounds – biochemical, small-molecule microarray, 635/667 nm fluorescence, primary screen (AID 1151); details: 635 nm fluorescence, higher = more signal;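 also: Shh protein binding to compounds spotted on small-molecule microarray slides; score combines spot fluorescence intensity with signal-to-noise across triplicate slides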

| SMILES | composite z-score [1] | composite z-score [2] | composite z-score [3] | composite z-score [4] | composite z-score [5] | composite z-score [6] | z-score [7] | composite z-score (Lefty1) | composite z-score [8] | z-score [9] | composite z-score [10] | z-score [11] | z-score [12] | z-score [13] | z-score [14] | composite z-score [15] | composite z-score [16] | composite z-score (Torsin-1A (Homo sapiens) [17]) | composite z-score (Torsin-1A (Homo sapiens) [18]) | composite z-score [19] |
| --- | --- | --- | --- | --- | --- | --- | --- | --- | --- | --- | --- | --- | --- | --- | --- | --- | --- | --- | --- | --- |
| CCCC[C@@H](O)C1=C(COc2ccccc2)Cn2c(=O)n(-c3ccccc3)c(=O)n2[C@H]1CO | -0.265 | -0.476 | -0.103 | 0.729 | -0.28 | -0.242 | 0.363 | -0.193 | 0.31 | -1.79 (inactive) | -0.154 | -1.86 (inactive) | -0.569 (inactive) | 1.67 (inactive) | -1.23 (inactive) | -0.447 | -0.0762 | -0.218 | -0.348 | -0.0649 |
| Cc1cc(C)c(C(O)C2C=CC3C(=O)N(c4ccccc4)C(=O)C3N2Nc2ccc([N+](=O)[O-])cc2)c(C)c1 (stereo not given) | 0.945 | 1.22 | 0.434 | 1.02 | 1.08 | 0.504 | -0.712 | 0.648 | 0.71 | 1.12 (inactive) | 0.243 | -1.1 (inactive) | -2.08 (inactive) | -0.0696 (inactive) | 0.691 (inactive) | 1.72 | 0.548 | 0.567 | 1.2 | 0.697 |
| COc1ccccc1CN1C(=O)c2ccccc2[C@](Cc2ccccc2I)(C(=O)NCCN2CCOCC2)[C@@H]1c1ccc(CO)cc1 | 0.74 | 1.18 | 0.467 | 0.913 | 1.41 | 1.39 | 2.51 | 0.988 | 0.718 | -1.06 (inactive) | 0.375 | -4.52 (inactive) | 0.506 (inactive) | 0.648 (inactive) | -0.746 (inactive) | 0.593 | -0.101 | 0.301 | 0.504 | 1.48 |
| Cc1ccc(-c2cccc(=O)o2)cc1 | -1.57 | -0.935 | -0.404 | -0.551 | 0.272 | 0.156 | -0.241 | -0.33 | -0.233 | -1.23 (inactive) | 0.796 | -0.0525 (inactive) | 1.07 (inactive) | -0.322 (inactive) | 0.699 (inactive) | -0.317 | -0.0523 | -0.495 | -0.173 | -0.0613 |
| CC(C)c1ccc(NN2C(C(O)c3cccs3)C=CC3C(=O)N(c4ccccc4)C(=O)C32)cc1 (stereo not given) | 0.548 | 1.24 | 0.814 | 1.03 | 0.963 | -0.737 | -1.13 | 0.0247 | 1.06 | -0.893 (inactive) | 0.119 | -0.506 (inactive) | -0.579 (inactive) | 0.812 (inactive) | 0.311 (inactive) | 1.78 | 0.152 | 0.248 | 0.182 | -0.04 |
| C=C(COC)/C(=C/C[C@@H](OC(=O)c1ccncc1)c1cccc(OCCO)c1)c1cc(C(=O)OC)ccc1OC | 0.0301 | 0.942 | -0.0044 | 0.199 | 1.42 | 2 | 1.28 | 1.63 | 0.181 | -1.11 (inactive) | 0.996 | -8.13 (active) | -0.0417 (inactive) | 23.7 (active) | -0.376 (inactive) | -0.0673 | 0.709 | 2.64 | 1.49 | 2.11 |
| C=CCC(OC(C)=O)[C@@H]1[C@@H](N(Cc2ccc(-c3ccccc3)cc2)C(=O)Cc2ccc(OC)cc2)c2cc(OCCCO)ccc2N1C(=O)c1ccc(-c2ccccc2)cc1 (stereo not given in full) | -0.163 | 0.152 | 0.855 | 0.137 | 0.409 | -0.0805 | 2.32 | 0.182 | 0.495 | -0.663 (inactive) | 0.0546 | -1.56 (inactive) | 0.148 (inactive) | 1.34 (inactive) | -0.522 (inactive) | -0.0206 | -0.0018 | 0.0765 | 0.0644 | 1.16 |
| CN(C)C(=O)[C@]1(Cc2ccccc2N=[N+]=[N-])N=C(c2ccc(OCCCO)cc2)O[C@@H]1c1ccccc1CN=[N+]=[N-] | 1.28 | 1.25 | 0.651 | 1.06 | 1.23 | 1.06 | 0.417 | 0.624 | 0.763 | -0.307 (inactive) | 0.556 | -4.87 (inactive) | -1.57 (inactive) | 1.57 (inactive) | 0.367 (inactive) | 1.27 | 0.282 | 0.683 | 0.84 | 0.307 |
| CCCC=C(CCC)[C@@H](NC(=O)Cc1ccccc1)c1ccc(C(=O)OC)cc1 | 1.2 | 0.821 | 0.563 | 0.714 | 0.28 | 0.0515 | -0.298 | -0.365 | 1.03 | 1.54 (inactive) | 0.372 | -2.2 (inactive) | 0.354 (inactive) | 0.0041 (inactive) | 0.545 (inactive) | 1.68 | 0.376 | -0.0377 | -0.414 | -0.284 |
| COC(=O)C(CC#Cc1ccc2c(c1)[C@]1(C(=O)N2)[C@H](c2ccc(O)cc2)N2[C@H](c3ccccc3)[C@H](c3ccccc3)OC(=O)[C@H]2[C@@H]1C(N)=O)C(=O)OC | -2.69 | -1.91 | -0.627 | -1.96 | -2.01 | -1.44 | 1.42 | -2.6 | -2.35 | -0.899 (inactive) | -0.206 | -1.94 (inactive) | -1.56 (inactive) | 0.212 (inactive) | -0.615 (inactive) | -1.42 | -0.153 | -1.15 | -0.491 | -0.907 |
